In all, about 5,900 compounds went through this assay and about 100 (1.7%) were called active.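 Rule for the calls: active = binding response below 72% of control, or above a set upper limit, though filed actives all read lower; inactive = the rest.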 Shown is part of a subset that was picked to be rich in actives.
target: Mitogen-activated protein kinase kinase kinase 3 (Homo sapiens) (UniProt Q99759); assay: blockers of MEK5-MEKK3 PB1 association – biochemical, bead multiplex flow cytometry, single concentration, wildtype, confirmation (AID 1894); conditions: Alexa488-MEK5 binding to MEKK3, at 10 µM, active compounds read low;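 note: 100% = DMSO only wells and 0% = binding blocked by excess unlabeled MEK5; lower values mean stronger disruption of MEK5 binding to MEKK3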
Sequence (Q99759 whole entry, looked up): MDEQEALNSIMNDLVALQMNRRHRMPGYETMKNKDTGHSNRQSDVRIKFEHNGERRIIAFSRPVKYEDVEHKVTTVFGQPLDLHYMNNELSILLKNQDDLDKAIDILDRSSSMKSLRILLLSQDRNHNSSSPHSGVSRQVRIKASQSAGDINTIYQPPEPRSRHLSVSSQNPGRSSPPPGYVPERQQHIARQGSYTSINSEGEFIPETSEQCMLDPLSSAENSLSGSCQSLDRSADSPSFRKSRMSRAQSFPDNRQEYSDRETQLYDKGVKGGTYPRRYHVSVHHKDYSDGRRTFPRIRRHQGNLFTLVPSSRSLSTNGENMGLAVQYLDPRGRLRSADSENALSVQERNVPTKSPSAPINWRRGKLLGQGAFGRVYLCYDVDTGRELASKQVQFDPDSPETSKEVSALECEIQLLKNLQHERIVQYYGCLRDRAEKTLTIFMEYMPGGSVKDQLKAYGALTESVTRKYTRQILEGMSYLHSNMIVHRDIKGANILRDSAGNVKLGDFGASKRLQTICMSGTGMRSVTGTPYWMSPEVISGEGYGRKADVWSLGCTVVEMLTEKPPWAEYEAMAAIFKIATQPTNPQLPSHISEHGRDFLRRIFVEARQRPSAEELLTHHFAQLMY

Binding response (% of control), inactive:
CCCc1nnc(SCC(=O)N2C(C)CCCC2C)n1CC (centres undefined) 111%
O=C(O)CC(Cc1ccccc1)C(=O)Nc1ccc([N+](=O)[O-])cc1 (centres undefined) 100%
Cc1ccccc1C(=O)NNC(=O)CN1C(=O)c2ccccc2C1=O 93%
CCCCn1c(SCC(=O)NCCc2ccc(OC)c(OC)c2)nc2c1c(=O)n(C)c(=O)n2C 100%
C[N+](C)(C)CCNC(=O)c1c(O)c2c([nH]c1=O)CCCC2 99%
CC(C)CC(=O)N1CCN(Cc2ccccc2Br)CC1 107%
O=C(Nc1cccnc1)c1cc(Cl)ccc1Cl 106%
Cc1ccc(NC(=O)COc2ccc(-n3ccnc3)cc2)cc1Cl 108%
CSCC[C@H](NC(=O)CCCn1nnc2ccccc2c1=O)C(=O)O 102%
O=C(CC1SCCNC1=O)Nc1ccc(Cl)c(Cl)c1 (centres undefined) 106%
COC(=O)C1=NN(c2ccccc2)C2C(=O)N(c3ccccc3OC)C(=O)C12 (centres undefined) 103%
CCNC(=O)CSc1nc(-c2ccccc2)cs1 104%
CCc1nnc(NC(=O)c2sc3nc(C)cc(COC)c3c2N)s1 105%
COc1ccccc1OCCNCC(O)COc1cccc2[nH]c3ccccc3c12 (centres undefined) 100%
O=C(c1ccc(Br)o1)N(c1ccccn1)C1CCCCC1 98%
Cc1cccc(/C=N/NC(=O)CNc2cccc3ccccc23)n1 110%
Cc1ccc2c(C)c(C(=O)N3CCN(c4ccncc4)CC3)oc2c1C 108%
COc1cc(C)nc(N2CCCC(C(=O)NCC(C)C)C2)n1 (centres undefined) 96%
O=C(CCCO)N/N=C/c1cc(Br)ccc1O 102%
Cc1cn(COC/C=C/c2ccccc2)c(=O)[nH]c1=O 105%
CC(C)CC(=O)NC(=S)NCc1ccccc1 99%
CC(C)(C)NC(=O)Cn1cnc([N+](=O)[O-])n1 97%
O=C(NCC1CCCCC1)c1cc(S(=O)(=O)N2CCCCC2)ccc1N1CCOCC1 91%
O=C(NCCN1CCOCC1)[C@H](Cc1ccccc1)N1C(=O)c2ccccc2C1=O 100%

— PubChem BioAssay AID1894 (NMMLSC, 2009)
